Source: PubChem (several laboratories)
ADAM10 inh = inhibitors of human ADAM10; recombinant ADAM10, EDANS/DABCYL FRET peptide cleavage, 3 h; actives 0.62% (n = 370,000); inhibition, % at 7 µM; O14672;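 active means inhibition above a per-campaign cutoff equal to the mean of compounds falling between control-based bounds plus 3 SD, cut at about 20% in these data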;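 further: 0% = DMSO wells while the 100% control is not disclosed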
NPR2 activator = GC-B (human) receptor activation. HEK293-GC-B cells, CNP EC30, cGMP TR-FRET; 0% at EC30 CNP, 100% saturating CNP. activation, % at 10 µM. actives 0.11% (n = 370,000);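 active means activation at 10 µM reaching about 35% in either raw or pattern-adjusted values, limit read from the data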
GC-A act = GC-A (human) enzyme activation. P16066. HEK293 GC-A cells, cGMP TR-FRET, EC30 ANP; 0% at EC30 ANP, 100% saturating ANP. activation, % at 10 µM. actives 0.14% (n = 370,000). AID 1671463; in the data active means activation above about 40%
Target sequence (P16066 whole entry, looked up): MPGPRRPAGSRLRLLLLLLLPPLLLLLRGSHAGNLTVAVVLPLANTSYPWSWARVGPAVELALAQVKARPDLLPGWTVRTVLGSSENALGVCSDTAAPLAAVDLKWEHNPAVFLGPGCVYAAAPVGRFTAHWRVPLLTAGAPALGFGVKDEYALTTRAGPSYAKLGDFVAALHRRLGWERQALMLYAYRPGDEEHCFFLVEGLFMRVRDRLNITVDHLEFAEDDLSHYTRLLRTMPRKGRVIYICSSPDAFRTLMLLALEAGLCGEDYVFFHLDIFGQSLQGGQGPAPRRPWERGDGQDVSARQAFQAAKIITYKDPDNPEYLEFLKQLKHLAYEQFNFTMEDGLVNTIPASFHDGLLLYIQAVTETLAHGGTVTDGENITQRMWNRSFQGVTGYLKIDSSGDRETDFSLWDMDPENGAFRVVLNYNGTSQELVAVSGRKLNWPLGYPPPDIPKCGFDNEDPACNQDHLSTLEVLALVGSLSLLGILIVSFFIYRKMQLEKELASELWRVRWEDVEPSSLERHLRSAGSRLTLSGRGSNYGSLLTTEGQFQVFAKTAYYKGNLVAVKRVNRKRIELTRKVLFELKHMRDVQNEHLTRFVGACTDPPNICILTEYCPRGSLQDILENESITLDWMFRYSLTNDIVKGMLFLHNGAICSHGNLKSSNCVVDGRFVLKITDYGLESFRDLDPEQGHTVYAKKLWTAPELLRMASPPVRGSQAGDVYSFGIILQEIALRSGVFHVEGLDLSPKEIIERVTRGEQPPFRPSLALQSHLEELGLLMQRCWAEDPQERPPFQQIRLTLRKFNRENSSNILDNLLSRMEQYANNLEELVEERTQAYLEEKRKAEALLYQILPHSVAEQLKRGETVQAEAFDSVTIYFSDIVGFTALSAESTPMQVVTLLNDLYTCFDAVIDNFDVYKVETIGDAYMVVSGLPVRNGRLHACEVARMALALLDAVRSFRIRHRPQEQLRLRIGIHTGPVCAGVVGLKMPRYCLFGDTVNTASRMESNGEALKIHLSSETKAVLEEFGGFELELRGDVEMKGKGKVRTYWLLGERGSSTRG
KLK7 zymogen act = activators of human kallikrein-7 zymogen; P49862; purified proKLK7, EDANS-DABCYL substrate fluorescence; 100% is mature enzyme control, 0% vehicle; activation, % at 7 µM; actives 0.9% (n = 370,000); AID 652039;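 active means activation above the mean of all tested compounds plus 3 SD, computed per campaign excluding outliers beyond control limits, cut at about 13% in these data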
ADAM17 inh = inhibits human ADAM17. recombinant ADAM17, EDANS/DABCYL FRET peptide cleavage. AID 720648. inhibition, % at 6.95 µM. actives 0.83% (n = 370,000). P78536;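 active means inhibition above the mean of compounds lying between control limits plus 3 SD, set per campaign, cut at about 8.5% in these data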;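 further: 0% = DMSO-only wells as the low control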
KLK7 act conf = proKLK7 activation, confirmation; purified proKLK7, EDANS-DABCYL substrate fluorescence; scaled: vehicle 0, mature enzyme 100; actives 68% (n = 3,200); shares compounds with KLK7 zymogen act; activation, % at 7 µM;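 active means activation, as change over the incubation, above the mean of all tested compounds plus 3 SD, cut at about 13% in these data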
EDANS-DABCYL int = optically interferes with EDANS-DABCYL signal, flagging KLK7 hits. shares compounds with KLK7 zymogen act. EDANS-DABCYL substrate fluorescence interference, no enzyme, 4 h; solvent 0%, active enzyme control 100%. activation, % at 7 µM. actives 80% (n = 3,200);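 active means activation above the all-compound mean plus 3 SD, ignoring values outside control-based bounds, cut at about 4.8% in these data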;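 further: value is the 4 h activation minus the activation read at time zero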
* hit, by the source's call; i = inactive; . = no result given. An excerpt weighted towards active compounds, which were near 2.2% of everything screened.

SMILES | ADAM10 inh | NPR2 activator | GC-A act | KLK7 zymogen act | ADAM17 inh | KLK7 act conf | EDANS-DABCYL int
NS(=O)(=O)c1cccc(NC(=O)CCSc2ccccc2Cl)c1 | -9 | -1 | 1 | 0 | -1 | . | .
O=C(NC1CCCC1)c1ccc2c(c1)N(Cc1ccc(F)cc1)CCS2 | i | -3 | 2 | -34 | -269 | . | .
COc1cccc(/C=C2\CC3(OC(=O)c4cccc(F)c4)CCCN2C3)c1 (configuration not stated) | -4 | -13 | 1 | 0 | 3 | . | .
CC(CCN1CCC(C(O)(c2ccccc2)c2ccccc2)CC1)Oc1cccc(Cl)c1 (configuration not stated) | 6 | -9 | -22 | 1 | 1 | . | .
COC(=O)c1ccc(Oc2c(C)oc3c(CN4CCN(C)CC4)c(O)ccc3c2=O)cc1 | i | 3 | 6 | 65* | i | 79* | 73*
CC[C@@H](CCC1CCCCC1)CN(c1ccccc1)S(C)(=O)=O | 2 | -8 | -1 | 0 | 0 | . | .
O=C(COC(=O)c1ccccc1SCC(=O)NC1CCS(=O)(=O)C1)NC1CCS(=O)(=O)C1 (configuration not stated) | -39 | -3 | 3 | 14* | -11 | 19* | 19*
CCCCOC(=O)Nc1ccc(S(=O)(=O)Nc2ccc([N+](=O)[O-])cc2)cc1 | 11 | 1 | -8 | 0 | 3 | . | .
CN(C)S(=O)(=O)c1ccc2nc(COCc3nc4ccc(S(=O)(=O)N(C)C)cc4[nH]3)[nH]c2c1 | 3 | -3 | 0 | . | -1 | . | .
O=C(Nc1ccccc1Cl)OC1CC2CC1[C@H]1CCCCN1[C@H]2Cc1ccccc1 (some centres not stated) | -4 | -6 | -12 | 0 | -6 | . | .
O=C1Nc2ccccc2C1Cc1ccccn1 (configuration not stated) | -5 | 0 | 1 | 0 | -2 | . | .
CCOc1cc2c(C#N)c(N3CCOCC3)nc(N)c2c(N)n1 | -420 | 0 | 12 | 16* | -112 | 69* | 66*
CCCCN1C[C@@H](COCc2ccccc2)Oc2cccc(F)c2S1(=O)=O | 18 | -3 | -1 | 0 | 3 | . | .
COC(=O)COc1ccc(-c2ccc(F)cc2)cc1C=O | -72 | -5 | -1 | 13* | -23 | -26 | -30
COc1ccc(-c2nnc(SCC(=O)N/N=C\C=C/c3ccco3)n2-c2ccc(C)cc2)cc1 | 10 | -1 | -10 | 0 | 7 | . | .
Cc1ccc(O)c(C(=O)c2cnn(C(=O)Cc3csc(C)n3)c2)c1 | 4 | -3 | -2 | 20* | -1 | 54* | 53*
CN(C(=O)c1cccnc1)c1nnc(-c2cnccn2)s1 | -9 | -8 | 0 | 42* | -7 | 33* | 34*
COc1ccc(-c2cc(C(F)(F)F)nc(SCC(N)=O)n2)cc1 | i | 0 | 2 | 15* | -319 | 6 | 6.6*
CCCCCCCCNC(=O)C1CSCCS(=O)(=O)N1Cc1ccc(OC)cc1 (configuration not stated) | 5 | 5 | -1 | 0 | 6 | . | .
COc1cc2c(cc1OC)CN(c1ccc3ccccc3n1)CC2 | -265 | -1 | 3 | 42* | -82 | 70* | 80*
CN1Cc2nnn(CC3CCCCC3)c2-c2ccccc2S1(=O)=O | 4 | -6 | -1 | 1 | 4 | . | .
O=C(O)c1cccc(S(=O)(=O)Nc2ccc(O)c(Sc3nc4ccccc4s3)c2)c1 | 1 | 3 | -1 | 0 | -2 | . | .
CCN(CC)CCNc1nc(-c2ccco2)c2c(c1C#N)CC(C)(C)OC2 | i | -3 | 0 | 10 | -105 | . | .
CN1C(=O)c2cc(NC(=O)Cc3ccccc3)ccc2OC[C@H]2O[C@H](CC(=O)O)CC[C@H]21 | -2 | 4 | -3 | 0 | 0 | . | .
O=C(NC(CO)(CO)CO)c1coc(=O)c(Br)c1 | -242 | -1 | -3 | 41* | -59 | 54* | 54*
SMILES | ADAM10 inh | NPR2 activator | GC-A act | KLK7 zymogen act | ADAM17 inh | KLK7 act conf | EDANS-DABCYL int
Cc1c(C)c2c(OCC(=O)NCC(=O)NCC(=O)O)cc3c(c2oc1=O)CCC(C)(C)O3 | i | -2 | 4 | 57* | i | 79* | 79*
Nc1nc2cc3c(cc2cc1C(=O)NCc1cccnc1)OCO3 | i | 6 | 1 | 18* | i | 30* | 36*
CC(=O)N1CCC2(CC1)CC(=O)c1cc(OCC(=O)NCc3ccco3)ccc1O2 | i | 3 | -1 | 28* | -340 | 48* | 49*
COc1ccc(OC)c(/C=N/NC(=O)c2cnccn2)c1 | -1 | -5 | 4 | 26* | -4 | 36* | 39*
O=C(O)CCCC(=O)N1CCN(c2nc(-c3ccccc3)c3ccccc3n2)CC1 | i | -3 | 0 | 16* | -172 | 9 | 8.0*
CN(C)/C=C1\C=C2C(=O)c3ccccc3N2C1=O | -32 | -14 | -5 | 14* | -14 | 72* | 66*
O=C(COc1ccccc1F)c1ccc(O)cc1O | -4 | 1 | 4 | 1 | -2 | . | .
Cc1ccc(NC(=O)c2nc(S(=O)(=O)Cc3ccccc3)ncc2Cl)cc1 | 3 | 15 | 38 | -1 | 0 | . | .
COc1cccc2c1C(=O)O/C2=C/c1ccc2c(c1)OCO2 | -89 | -10 | 17 | 16* | -29 | -237 | -177
CCC(=O)Nc1ccc(S(=O)(=O)NCCc2ccccc2)cc1 | 3 | 6 | -2 | 0 | 5 | . | .
N#Cc1c(-c2ccco2)cc(-c2cccnc2)nc1N | i | 0 | -6 | 20* | i | 42* | 43*
CCN1Cc2nnn(Cc3ccccc3)c2-c2cc(N3CCCC3)ccc2S1(=O)=O | -40 | -15 | -23 | -1 | -12 | . | .
c1ccc(-c2nc(N3CCCCC3)nc3ccccc23)cc1 | -457 | 1 | -1 | 22* | -143 | -69 | -50
